Screens (PubChem BioAssay)
Most compounds without a hit are left out; they make up all but 4.6% or so of the library.
TRHR enhancer: TRH receptor (human) allosteric enhancement. P34981. TRHR cells, fluo-8 calcium fluorescence, EC20 TRH enhancement. enhancement, % at 2 µM. 360,000 compounds, 0.66% hits; in the data active means enhancement above about 30%; further: 0% is about no effect
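Enhancer read-out: after compound pinning and an initial kinetic agonist-mode read, an EC20 of TRH (10 nM final) was injected and fluo-8 calcium signal (Ex 480/Em 530) followed at 1 s/cycle for 100 cycles in TRHR-expressing cells.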
TRHR agonist: agonists of human TRH receptor | 360,000 compounds, 0.18% hits | TRHR cells, calcium flux fluo-8, FDSS agonist mode | AID 493084 | activation, % at 2 µM | P34981; further: 0% is about no effect
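TRHR-expressing cells loaded with fluo-8 calcium dye; 23 nL library compound pin-transferred, kinetic FDSS fluorescence (Ex 480/Em 530) recorded about 180 s for agonist-induced calcium release, before a 10 nM TRH EC20 addition for potentiator mode.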
Epigenetic derep: regulators of epigenetic silencing causing reporter derepression in mouse cells; murine LDR cells, GFP reporter derepression, 30 h; Potency, µM (highest dose often 53.9 µM), for inactives: top-dose GFP activation, usual class: activators; 280,000 compounds, 0.2% hits; AID 1865; active means well fitted activation curve with a large enough effect; inconclusive means small, poorly fitted or top-dose-only effect; further: potency means the concentration at half of the fitted maximal effect; % of control where 0% means no effect; nearly all actives have a fitted effect of over 60% in size
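Reporter derepression read as number of fluorescent GFP-positive objects, 20-120 um in size, counted by laser-scanning cytometer. Mouse LDR line with an epigenetically silenced CMV-GFP locus; compound incubation 30 h, 37 C.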
D1 agonist: agonists of human D1 dopamine receptor; AID 504660; P21728; activation, % at 2 µM; HEK293 T-REx D1 cells, calcium flux, agonist mode; 360,000 compounds, 1% hits; further: 0% is about no effect
Target sequence (P21728 whole entry, looked up): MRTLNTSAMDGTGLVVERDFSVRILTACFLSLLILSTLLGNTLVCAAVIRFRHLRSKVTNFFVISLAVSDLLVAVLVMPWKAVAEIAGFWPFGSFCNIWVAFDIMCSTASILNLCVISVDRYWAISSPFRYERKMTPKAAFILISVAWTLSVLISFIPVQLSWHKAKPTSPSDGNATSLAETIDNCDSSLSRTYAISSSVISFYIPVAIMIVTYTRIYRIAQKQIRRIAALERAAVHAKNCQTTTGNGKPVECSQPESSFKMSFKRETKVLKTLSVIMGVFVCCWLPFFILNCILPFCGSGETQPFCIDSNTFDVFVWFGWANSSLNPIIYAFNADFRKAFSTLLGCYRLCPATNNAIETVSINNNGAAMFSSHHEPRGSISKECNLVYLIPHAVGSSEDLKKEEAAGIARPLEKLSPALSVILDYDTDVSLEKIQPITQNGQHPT
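Inducible HEK293 T-REx D1 cells, force-coupled to calcium signalling, were plated at 4000 cells/well with tetracycline and held overnight at 30 C. After no-wash calcium dye loading, compound-evoked calcium rise over 180 s flagged agonists.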
D1 PAM: potentiators of human D1 dopamine receptor; P21728; HEK293 TREx D1 cells, calcium flux, dopamine EC20 potentiation; potentiation, % at 10 µM; 360,000 compounds, 0.036% hits; AID 504651; in the data active means potentiation above about 30%; further: 0% is about no effect
D1 antag: antagonists of human D1 dopamine receptor | AID 504652 | P21728 | activity change, negative = inhibition, % at 10 µM | 360,000 compounds, 3.2% hits | HEK293 TREx D1 cells, calcium flux, dopamine EC80; stronger effect = lower value; in the data active means activity change below about -30%; further: on the % scale 0 is the no-effect control and ±100 the full control effect
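HEK293 T-REx cells expressing inducible, force-coupled D1 receptor; no-wash Ca dye, 30–90 min RT. Cmpd → 180 s read at 1 Hz → EC80 DA → 180 s read.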
Numbers without * were called inactive; u = inconclusive; x = not tested or not shown; [ ] = dose if it differs, or a comment. Unless noted, no stated cut-off is given here; in the data, active means activation above about 30%; inactive means the rest.

SMILES	TRHR enhancer	TRHR agonist	Epigenetic derep	D1 agonist	D1 PAM	D1 antag
Cc1cc(C)cc(NC(=O)C(=O)NCC(c2cccnc2)N2CCN(c3ccccc3)CC2)c1 (centres undefined)	1	0	1%	4	-2	6
Cc1cc(NC(=O)COc2cccc3cccnc23)no1	-1	0	-2%	1	0	0
CC1CCN(c2nc3ccc(C(=O)N4CCN(Cc5ccc6c(c5)OCO6)CC4)cc3s2)CC1	5	-1	0%	3	x	-31*
Cc1ccc(-c2nc3ccccc3n2C)o1	-13	1	1%	3	-12	-15
CCCCN(C)CC(O)Cn1cc(/C=C/C(=O)c2ccc(C)cc2)c2ccccc21 (centres undefined)	1	2	6%	33*	-5	-18
CCNC(=O)c1ccc(C)c(-n2c(C)nc3cccnc32)c1	6	0	0%	-1	-1	-6
CCOc1ccc(CCNC(=O)CCc2c(C)nc3c4c(C)cc(C)nc4nn3c2C)cc1	15	-2	-6%	-1	-3	-36*
Cc1ccccc1NC(=O)CCC(=O)N/N=C/c1ccncc1	-3	3	3%	11	-3	-40*
COc1ccc(-n2nc3c(N4CCCC(C(=O)NCc5ccccc5C)C4)nnc(C)c3c2C)cc1 (centres undefined)	5	-1	0%	5	-2	26
CC(C)CC1(C(=O)NCc2cc(F)cc(C(F)(F)F)c2)C=CCN1C(=O)c1ccccc1 (centres undefined)	-19	-1	7%	-1	0	-30*
COc1ccc(CNC(=O)CCS(=O)(=O)c2cc(Br)cc3c2N(C(=O)C2CC2)CC3)cc1	1	-1	-2%	1	-1	-5
CSc1sc2ccccc2[n+]1CCCS(=O)(=O)[O-]	8	0	0%	1	-1	-4
CC(C)c1ccc(NC(=O)NCc2ccccn2)cc1	-2	0	x	4	3	-34*
Cc1cccc(CCN=c2c([N+](=O)[O-])nn(-c3ccccc3)n2O)c1	27	-1	-2%	3	-4	3
CCOc1cc(CNCCN2CCOCC2)ccc1OCc1ccccc1Cl	7	-4	-1%	37*	-5	-22
CCn1c(CNc2cccc(Cl)c2)nnc1SCC(=O)OC1CCCCC1	6	-1	0%	36*	-4	-43*
C/C(=N\NC(=S)NCc1ccccc1)c1ccc2c(c1)OCCO2	-1	-1	-1%	9	-6	-31*
CCN(c1ccccc1)S(=O)(=O)c1ccc(C(=O)Oc2ccc(C(C)=O)cc2)cc1	-6	1	-2%	24	-9	-38*
CN1CCN(C(=S)c2ccc(-c3cccc([N+](=O)[O-])c3)o2)CC1	1	-1	1%	1	-10	0
CCN(CCO)Cc1csc2ccc(C(C)(C)C)cc12	0	-1	-1%	19	-12	-82*
CSCCCNC(=S)Nc1ccc(N2CCOCC2)cc1N1CCOCC1	-3	1	2%	1	-10	6
CC(C)C(C(=O)Nc1nccs1)c1ccc(Cl)cc1 (centres undefined)	1	2	-1%	2	-6	-9
O=[N+]([O-])c1ccc(NC(=S)N2CCN(c3ccccc3)CC2)cc1	-3	1	0%	9	-10	-40*
CN(CCOc1ccccc1)C(=O)C1CCN(C(=O)c2ccc(Cl)cc2)CC1	3	-1	x	4	-13	-3
COc1ccc(Nc2cc(C(=O)NCCCN3CCN(c4ccc(OC)cc4)CC3)c3ccccc3n2)cc1	-3	-1	-1%	15	-3	-3
CCOC(=O)N/N=C1/C[C@@H](O)[C@@H](O)[C@@H]2[C@@H]3C(=O)N(C4CCCCC4)C(=O)[C@H]3CC[C@@H]12	x	x	1%[10.1 µM]	x	x	x
COc1ccc(-c2nc3cc(C)ccn3c2NC(=O)c2cccc(F)c2)cc1	-9	-1	4%	-1	-1	19
COc1cc(CNCCc2ccccc2)cc(Cl)c1OCc1ccccc1	9	-2	u	40*	17	12
